The source of these data is PubChem BioAssay (NCI).

Some test systems named below: HCT-15 colon; HT29 colon; SNB-75 CNS; SNB-19 CNS; U251 CNS; PC-3 prostate; SK-MEL-5 melanoma; UACC-62 melanoma; LOX IMVI melanoma; SK-MEL-28 melanoma; SK-MEL-2 melanoma; EKVX NSCLC; SN12C renal; UO-31 renal; ACHN renal; CAKI-1 renal; A498 renal; CCRF-CEM leukemia; MOLT-4 leukemia; TK-10 renal.
Test in all cases: NCI-60 one-dose screen, 48 h (100 = growth as untreated, 0 = no growth, -100 = all killed)
Common to all, as to conditions: 10 µM unless noted

Compounds without any hit were thinned out: in the full panel of roughly 83,000, 20% have a hit.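 Each cell line was grown in a 96-well plate and treated with one concentration of compound for 48 hours. Values below 10 were considered active.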 Unmarked numbers belong to inactive results. The source made the active and inactive calls.

With `CC(C)(Sc1cc(C(C)(C)C)c(O)c(C(C)(C)C)c1)Sc1cc(C(C)(C)C)c(OC(=O)CCC(=O)O)c(C(C)(C)C)c1`, the growth in the assay on HCT-15 colon is 22%; with HT29 colon, 24.2%; with SNB-75 CNS it was 94.2%; in the assay with SNB-19 CNS it was 47.4%; with U251 CNS it was 34.4%; in the assay on PC-3 prostate, 35.5%. The growth in the assay with SK-MEL-5 melanoma was 50.1%; in the assay on UACC-62 melanoma, 6.79% (active); with LOX IMVI melanoma, 56.1%; with SK-MEL-28 melanoma, 54.1%; in the assay on SK-MEL-2 melanoma it was 23.4%; in the assay on EKVX NSCLC, 44.1%. Moreover, the growth in the assay with SN12C renal is 34.2%; in the assay with UO-31 renal, 33.2%; in the assay on ACHN renal, 44.5%; in the assay on CAKI-1 renal it was 54.5%; in the assay on A498 renal it was 63.6%; in the assay with CCRF-CEM leukemia it was 35.8%. The growth in the assay with MOLT-4 leukemia was 73.3%.
Turning to `O=c1oc2c(cnc3ccccc32)cc1-c1cccc(Cl)c1`, the growth is 101% with HCT-15 colon; 108% with HT29 colon; 95.6% with SNB-75 CNS; 98.5% in the assay with SNB-19 CNS; 98.2% with U251 CNS; 97.7% with PC-3 prostate. Moreover, the growth in the assay with SK-MEL-5 melanoma was 107%; with UACC-62 melanoma, 96.1%; with LOX IMVI melanoma, 102%; in the assay with SK-MEL-28 melanoma, 105%; in the assay with SK-MEL-2 melanoma, 118%; with EKVX NSCLC it was 99.1%. Moreover, the growth was 98.3% in the assay with SN12C renal; 90.4% in the assay with UO-31 renal; 118% with TK-10 renal; 104% with ACHN renal; 92% in the assay on CAKI-1 renal; 83.1% with A498 renal. The growth with MOLT-4 leukemia was 96.3%.
Turning to `COC1C(O)CC(OC2CC(OC3CC(O[C@@H]4C(=O)c5c(cc6cc(OC7CC(OC8CC(O)C(O)C(C)O8)C(O)C(C)O7)c(C)c(O)c6c5O)CC4[C@H](OC)C(=O)C(C)=O)OC(C)C3O)OC(C)C2O)OC1C` (some centres not stated), the growth in the assay on HCT-15 colon was -2.22% (active); in the assay with HT29 colon, -19.8% (active); with SNB-75 CNS it was -80.9% (active); in the assay on SNB-19 CNS, 11.2%; with U251 CNS, 1.19% (active); in the assay with PC-3 prostate, -1.97% (active). Also, the growth in the assay with SK-MEL-5 melanoma was -40.4% (active); in the assay with UACC-62 melanoma, -30.3% (active); in the assay on LOX IMVI melanoma, -2.05% (active); in the assay on SK-MEL-28 melanoma it was -20.6% (active); in the assay on SK-MEL-2 melanoma, -41.9% (active); with EKVX NSCLC, 3.71% (active). For the same molecule, the growth in the assay with SN12C renal is 7.44% (active); in the assay on UO-31 renal it was -27.7% (active); with ACHN renal it was 5.29% (active); with CAKI-1 renal, 16.9%; in the assay with A498 renal it was -44.1% (active); with CCRF-CEM leukemia it was 4.37% (active). Besides, the growth in the assay with MOLT-4 leukemia is -6.83% (active).
Consider `COc1cc(-c2cc(-c3ccc(Nc4nc(Nc5ccc(Cl)cc5)nc(Nc5ccc(Cl)cc5)n4)cc3)no2)cc(OC)c1OC`, for which the growth in the assay with HCT-15 colon is 81.2%; with HT29 colon, 78.8%; in the assay on SNB-75 CNS, 74.6%; in the assay on SNB-19 CNS it was 81.6%; in the assay on U251 CNS it was 73.4%; in the assay on PC-3 prostate, 60.1%. The growth in the assay on SK-MEL-5 melanoma is 61.2%; with UACC-62 melanoma, 82.1%; in the assay on LOX IMVI melanoma, 73.3%; with SK-MEL-28 melanoma, 88%; with SK-MEL-2 melanoma, 55.2%; in the assay on EKVX NSCLC it was 67.1%. In addition, the growth with SN12C renal is 106%; in the assay with UO-31 renal, 61.6%; in the assay on ACHN renal, 78.9%; in the assay on CAKI-1 renal, 75.4%; in the assay on A498 renal, 68.3%; in the assay with CCRF-CEM leukemia it was -5.88% (active). For the same molecule, in the assay with MOLT-4 leukemia, the growth was -10.3% (active).
With `Cn1c(=O)[nH]c(=O)c2nc3c(nc21)-c1ccccc1C3=O`, the growth is 102% with HCT-15 colon; 101% in the assay on HT29 colon; 88.9% in the assay on SNB-75 CNS; 98.1% in the assay on SNB-19 CNS; 106% in the assay with U251 CNS; 95.8% with PC-3 prostate. Also, the growth with SK-MEL-5 melanoma was 98.5%; in the assay with UACC-62 melanoma it was 91.2%; with LOX IMVI melanoma, 95.9%; in the assay on SK-MEL-28 melanoma, 97.4%; in the assay on SK-MEL-2 melanoma it was 103%; in the assay with EKVX NSCLC, 95%. Besides, the growth in the assay on SN12C renal is 96.6%; in the assay on UO-31 renal it was 83.8%; in the assay with ACHN renal, 94.2%; with CAKI-1 renal, 89.9%; in the assay on A498 renal, 95.2%; in the assay on CCRF-CEM leukemia, 106%. Moreover, in the assay on MOLT-4 leukemia, the growth is 105%.
Take `C[C@@H]1CN(c2cnc(C(=O)Nc3cc(F)cc4cccnc34)cn2)C[C@H](C)N1`: the growth in the assay with HCT-15 colon is 35.7%; with HT29 colon it was 35.5%; in the assay on SNB-75 CNS, 69%; with SNB-19 CNS it was 92.4%; with U251 CNS, 76.6%; with PC-3 prostate, 21.2%. Also, the growth in the assay on SK-MEL-5 melanoma was 102%; with UACC-62 melanoma, 94.3%; with LOX IMVI melanoma, 72.7%; in the assay with SK-MEL-28 melanoma, 94%; in the assay with SK-MEL-2 melanoma it was 105%; with EKVX NSCLC it was 77%. The growth with SN12C renal was 83.2%; in the assay with UO-31 renal it was 44.1%; with ACHN renal it was 32.3%; in the assay on CAKI-1 renal, 66.2%; in the assay with A498 renal, 67.4%; in the assay with CCRF-CEM leukemia, 26.9%. Also, the growth with MOLT-4 leukemia is 33%.
`O=S(=O)(Nc1cc(F)cc(F)c1)c1ccc(-c2cnc(C3CC3)o2)cc1`: the growth is 20% with HCT-15 colon; 4.44% (active) in the assay with HT29 colon; -3.36% (active) with SNB-75 CNS; 30% with SNB-19 CNS; 33% in the assay on U251 CNS; 48.1% in the assay with PC-3 prostate. Further, the growth with SK-MEL-5 melanoma is 29.4%; in the assay on UACC-62 melanoma, 33.7%; in the assay on LOX IMVI melanoma it was 36.3%; in the assay with SK-MEL-28 melanoma it was 60.8%; with SK-MEL-2 melanoma, 39.9%; in the assay on EKVX NSCLC it was 52.5%. In addition, the growth with SN12C renal is 46.9%; with UO-31 renal, 50.1%; in the assay on ACHN renal, 43.5%; with CAKI-1 renal, 32.7%; in the assay on A498 renal, 1.5% (active); with CCRF-CEM leukemia, 32.2%. For the same molecule, in the assay with MOLT-4 leukemia, the growth was 39.1%.
Regarding `CCn1cc(C(=O)O)c(=O)c2cc(F)c(N3CCN(CC(=O)Nc4ccccc4)C(C)C3)c(F)c21` (configuration not stated), the growth with HCT-15 colon is 101%; in the assay on HT29 colon, 108%; in the assay on SNB-75 CNS, 86.1%; in the assay with SNB-19 CNS, 99.1%; in the assay with U251 CNS, 102%; with PC-3 prostate, 93.2%. Moreover, the growth in the assay on SK-MEL-5 melanoma is 99.2%; in the assay on UACC-62 melanoma, 78.2%; in the assay with LOX IMVI melanoma, 88.5%; in the assay on SK-MEL-28 melanoma it was 97%; in the assay on SK-MEL-2 melanoma, 122%; in the assay on EKVX NSCLC it was 104%. The growth is 103% with SN12C renal; 76.5% in the assay with UO-31 renal; 97.8% with ACHN renal; 87% in the assay with CAKI-1 renal; 73.4% in the assay on A498 renal; 96.7% in the assay on CCRF-CEM leukemia. Further, the growth in the assay on MOLT-4 leukemia is 107%.
